According to the supplement of paper PMC6763611:

test system: Plasmodium falciparum NF54; experiment: growth inhibition relative to untreated control; higher = more inhibition; conditions: 5 µM; MM + chorismate end-products (CM screening medium); 72 h
Procedure, shortened: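 P. falciparum NF54 ring stages (1% hematocrit, 1% parasitemia, 100 μL/well in 96-well half-area dark plates) were exposed for 72 h at 37 °C to single 5 μM or 1 μM doses of Pathogen Box compounds. The medium was minimal RPMI or minimal RPMI plus chorismate end-products (2.2 μM folate, 7.3 μM pABA, 7.3 μM pHBA, 111 μM tyrosine, 90 μM phenylalanine, tryptophan). Growth inhibition was read by SYBR Green, normalised to untreated controls, with uninfected erythrocytes as background.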

Row | SMILES | growth inhibition [%]
1 | N#Cc1ccc(-c2ccc(OCC(N)=O)cc2)cc1 | < 0
2 | CNC(=O)C1Cc2ccccc2N1C(=O)Cc1ccc(F)cc1 (stereo unspecified) | < 0
3 | CCC(Sc1nc2ccccc2o1)C(=O)Nc1nnc(C)s1 (stereo unspecified) | < 0
4 | CCOc1ccc(OCC(=O)Nc2cc(C)cc(C)c2)cc1 | 32.1
5 | CCn1ncc2c(NC3CCOCC3)c(CNC(=O)c3ccnn3C)c(C)nc21 | 92.6
6 | CN(C(=O)c1cc2c(-c3cncnc3)cccc2[nH]1)c1ccccc1 | 96
7 | CCCCCCCCCCCCCCCCOP(=O)([O-])OCC[N+](C)(C)C | 3.26
8 | CO[C@H]1/C=C\O[C@@]2(C)Oc3c(C)c(O)c4c(O)c(/c(=C/NN5CCN(C)CC5)c(O)c4c3C2=O)=N\C(=O)/C(C)=C\C=C/[C@H](C)[C@H](O)[C@@H](C)[C@@H](O)[C@@H](C)[C@H](OC(C)=O)[C@@H]1C | > 100
9 | c1ccc(C[C@@H]2CN(c3nccc(Oc4ccc(-n5ccnc5)cc4)n3)CCN2)cc1 | 95.3
10 | c1ccc2c(c1)CN(CC1CC1)CC1(CCN(Cc3c[nH]c4cnccc34)CC1)O2 | 93.1
11 | CCCNC(=O)N1CCC2(CC1)CC(=O)c1cc(C)ccc1O2 | 86.4
12 | O=C1Nc2ccc(Br)cc2C12NCCc1c2[nH]c2ccccc12 (stereo unspecified) | 95.9
13 | N=C(N)Nc1ccc(-c2ccc(-c3ccc(NC(=N)N)cc3Cl)o2)c(Cl)c1 | 95.7
14 | O=S(=O)(c1ccc(Cl)cc1)N1CCN(C(=S)NCc2ccco2)CC1 | 94.3
15 | O=C(c1ccc(F)cc1)N(CCNc1ccccc1)c1ccccc1 | 58.9
16 | CS(=O)(=O)Cc1nc2ccccc2oc1=O | < 0
17 | CC1=Nc2ccc(Cl)cc2C(O)(c2ccc(C)cc2)N1CCN1CCCCC1 (stereo unspecified) | > 100
18 | COc1ccc(OC(C)C(=O)Nc2ccc(Cl)cc2C)cc1 (stereo unspecified) | < 0
19 | Cc1ccc2cc(C3NC(=O)c4ccccc4N3)c(Cl)nc2c1 (stereo unspecified) | 95.2

Row | SMILES | growth inhibition [%]
20 | O=C(NCCc1c[nH]c2ccccc12)c1cc2ccccc2oc1=O | < 0
21 | CCCCc1ccc(NC(=O)Nc2ccc(O[C@H]3CCCC[C@@H]3N(C)c3ccccc3)c(F)c2)cc1 | 98.1
22 | CC(C)n1nc(-c2cc3c(Cl)cccc3[nH]2)c2c(N)ncnc21 | 57.9
23 | CN1CCC(c2cc(-c3ccncc3)c(-c3ccc(F)cc3)[nH]2)CC1 | 92.6
24 | CCOc1ccccc1NC(C)C(=O)Nc1cc(C(F)(F)F)ccc1N1CCOCC1 (stereo unspecified) | 91.6
25 | Cc1cc(OCC(=O)NCc2ccccc2)c2cc(Br)ccc2n1 | 56.5
26 | Cc1nn2c(=O)c3c([nH]c2c1-c1ccc(Cl)cc1)CCCC3 | 7.72
27 | CNC1C(OC2C(OC3C(O)C(O)C(N=C(N)N)C(O)C3N=C(N)N)OC(C)C2(O)C=O)OC(CO)C(O)C1O (stereo unspecified) | < 0
28 | Cc1cc(NC(=O)c2ccc(Oc3ccc(Cl)cc3O)o2)no1 | 24.4
29 | N#Cc1nc(-c2ccccc2)oc1S(=O)(=O)c1ccc(Cl)cc1 | 97.9
30 | Nc1ccc2ncnc(Nc3ccc(OCc4cccc(F)c4)c(Cl)c3)c2c1 | 99.7
31 | Cc1cc(Nc2ccncc2)n2nc(C)c(-c3ccccc3Cl)c2n1 | 94
32 | CC(=O)Nc1ccc(-c2noc(CC3CCCN(Cc4cccc(F)c4C)C3)n2)cc1 (stereo unspecified) | 93.6
33 | O=C(Nc1nc(-c2ccccn2)cs1)c1cncn1-c1ccccc1 | 65
34 | Cc1ccc(Oc2ccc(NC(=O)CNc3ccccc3N3CCCC3=O)cc2)cc1 | 98.3
35 | OCCc1ccc(Nc2nccc(-c3nnc4ccccn34)n2)cc1 | 65.5
36 | CCc1nc2ccc(C(=O)NCc3ccc4c(c3)OCO4)cn2c1N(C)Cc1cccs1 | < 0
37 | COc1ccc(S(=O)(=O)Nc2ccc(CN3CCN(C(=O)c4cccc(C#N)c4)CC3)cc2)cc1 | 41.6
38 | CS(=O)(=O)c1ccccc1C(=O)N(Cc1ccccc1)c1ccccc1 | < 0

same assay, conditions: 5 µM; minimal medium (MM); 72 h

Row | SMILES | growth inhibition [%]
39 | N#Cc1ccc(-c2ccc(OCC(N)=O)cc2)cc1 | < 0
40 | CNC(=O)C1Cc2ccccc2N1C(=O)Cc1ccc(F)cc1 (stereo unspecified) | < 0
41 | CCC(Sc1nc2ccccc2o1)C(=O)Nc1nnc(C)s1 (stereo unspecified) | 0.009
42 | CCOc1ccc(OCC(=O)Nc2cc(C)cc(C)c2)cc1 | < 0
43 | CCn1ncc2c(NC3CCOCC3)c(CNC(=O)c3ccnn3C)c(C)nc21 | 91.4
44 | CN(C(=O)c1cc2c(-c3cncnc3)cccc2[nH]1)c1ccccc1 | 94.3
45 | CCCCCCCCCCCCCCCCOP(=O)([O-])OCC[N+](C)(C)C | 8.75
46 | CO[C@H]1/C=C\O[C@@]2(C)Oc3c(C)c(O)c4c(O)c(/c(=C/NN5CCN(C)CC5)c(O)c4c3C2=O)=N\C(=O)/C(C)=C\C=C/[C@H](C)[C@H](O)[C@@H](C)[C@@H](O)[C@@H](C)[C@H](OC(C)=O)[C@@H]1C | 97.2
47 | c1ccc(C[C@@H]2CN(c3nccc(Oc4ccc(-n5ccnc5)cc4)n3)CCN2)cc1 | 95.3
48 | c1ccc2c(c1)CN(CC1CC1)CC1(CCN(Cc3c[nH]c4cnccc34)CC1)O2 | 87.4
49 | CCCNC(=O)N1CCC2(CC1)CC(=O)c1cc(C)ccc1O2 | 84.9
50 | O=C1Nc2ccc(Br)cc2C12NCCc1c2[nH]c2ccccc12 (stereo unspecified) | 87.5
51 | N=C(N)Nc1ccc(-c2ccc(-c3ccc(NC(=N)N)cc3Cl)o2)c(Cl)c1 | 95.3
52 | O=S(=O)(c1ccc(Cl)cc1)N1CCN(C(=S)NCc2ccco2)CC1 | 92.6
53 | O=C(c1ccc(F)cc1)N(CCNc1ccccc1)c1ccccc1 | 4.16
54 | CS(=O)(=O)Cc1nc2ccccc2oc1=O | < 0
55 | CC1=Nc2ccc(Cl)cc2C(O)(c2ccc(C)cc2)N1CCN1CCCCC1 (stereo unspecified) | 86.9
56 | COc1ccc(OC(C)C(=O)Nc2ccc(Cl)cc2C)cc1 (stereo unspecified) | < 0
57 | Cc1ccc2cc(C3NC(=O)c4ccccc4N3)c(Cl)nc2c1 (stereo unspecified) | 88.5

Row | SMILES | growth inhibition [%]
58 | O=C(NCCc1c[nH]c2ccccc12)c1cc2ccccc2oc1=O | < 0
59 | CCCCc1ccc(NC(=O)Nc2ccc(O[C@H]3CCCC[C@@H]3N(C)c3ccccc3)c(F)c2)cc1 | 85.4
60 | CC(C)n1nc(-c2cc3c(Cl)cccc3[nH]2)c2c(N)ncnc21 | 15.9
61 | CN1CCC(c2cc(-c3ccncc3)c(-c3ccc(F)cc3)[nH]2)CC1 | 92.2
62 | CCOc1ccccc1NC(C)C(=O)Nc1cc(C(F)(F)F)ccc1N1CCOCC1 (stereo unspecified) | 96.1
63 | Cc1cc(OCC(=O)NCc2ccccc2)c2cc(Br)ccc2n1 | < 0
64 | Cc1nn2c(=O)c3c([nH]c2c1-c1ccc(Cl)cc1)CCCC3 | 16.2
65 | CNC1C(OC2C(OC3C(O)C(O)C(N=C(N)N)C(O)C3N=C(N)N)OC(C)C2(O)C=O)OC(CO)C(O)C1O (stereo unspecified) | 8.51
66 | Cc1cc(NC(=O)c2ccc(Oc3ccc(Cl)cc3O)o2)no1 | 34.9
67 | N#Cc1nc(-c2ccccc2)oc1S(=O)(=O)c1ccc(Cl)cc1 | 55
68 | Nc1ccc2ncnc(Nc3ccc(OCc4cccc(F)c4)c(Cl)c3)c2c1 | 95.7
69 | Cc1cc(Nc2ccncc2)n2nc(C)c(-c3ccccc3Cl)c2n1 | 92.2
70 | CC(=O)Nc1ccc(-c2noc(CC3CCCN(Cc4cccc(F)c4C)C3)n2)cc1 (stereo unspecified) | 82
71 | O=C(Nc1nc(-c2ccccn2)cs1)c1cncn1-c1ccccc1 | < 0
72 | Cc1ccc(Oc2ccc(NC(=O)CNc3ccccc3N3CCCC3=O)cc2)cc1 | 91.8
73 | OCCc1ccc(Nc2nccc(-c3nnc4ccccn34)n2)cc1 | 52.1
74 | CCc1nc2ccc(C(=O)NCc3ccc4c(c3)OCO4)cn2c1N(C)Cc1cccs1 | < 0
75 | COc1ccc(S(=O)(=O)Nc2ccc(CN3CCN(C(=O)c4cccc(C#N)c4)CC3)cc2)cc1 | 13.7
76 | CS(=O)(=O)c1ccccc1C(=O)N(Cc1ccccc1)c1ccccc1 | < 0
